Measurements taken from PubChem BioAssay (Tox21).
Inconclusive results are not listed. Activity calls are given as the source filed them. Unless noted, calls follow the shape of the dose curve; as a rule, active = well fitted curve in the direction sought with a large enough effect in the repeat runs; inconclusive = weak or mixed curves; inactive = no such curve, though single readings can be large; an effect the other way counts as inactive or inconclusive.

How the values were obtained:
[1] = A CellTox Green Cytotoxicity Assay to monitor cytotoxicity in HepG2 cells - 8 hour (AID 1224890); also: nearly all actives have a fitted effect of over 45% in size
Summary of the method: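 HepG2, 600 cells/well premixed w/ CellTox Green; 5 h settle, 37 C/5% CO2; pintool cpd add (DMSO); 37 C, 40 h; fluorescence read at 0, 8, 16, 24, 32, 40 h.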

[2] = qHTS assay to identify small molecule antagonists of the androgen receptor (AR) signaling pathway using the MDA cell line in the presence of 0.5 nM R1881 - cell viability counter screen (AID 1259242); also: nearly all actives have a fitted effect of over 45% in size
Summary of the method: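 Live-cell protease fluorescence, CellTiter-Fluor, 30 min at 37C. Cells: MDA-kb2, 3,000/well, preincubated 5 hr. Compounds plus 0.5 nM R1881 final, 16 hr, 37C, 0% CO2.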

[3] = qHTS assay to identify small molecule phospholipidosis (PLD) inducers (AID 1259344; active = well fitted curve in the direction sought with a large enough effect; an effect the other way counts as inactive or inconclusive)
Summary of the method: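 Cells (HepG2, 900 per well) attach for 4 h, receive LipidTOX Red and compound together, incubate 24 h at 37 C, are fixed 30 min with paraformaldehyde/Hoechst, then imaged at one site per well.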

[4] = qHTS assay to identify small molecule HDAC inhibitors (AID 1259364);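 also: wild-type HCT-116 cells with endogenous class I/II HDAC activity; top concentration of the series differs between compounds; nearly all actives have a fitted effect of over 45% in size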
Summary of the method: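 HCT-116 (wild type), 1,500 cells/well, overnight; compound 2 hr 37C 5% CO2; HDAC-Glo I/II reagent 30 min RT; luminescence readout.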

[5] = qHTS assay to identify small molecule HDAC inhibitors - cell viability counter screen (AID 1259365); also: series mostly up to about 92 µM; nearly all actives have a fitted effect of over 50% in size
Summary of the method: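 Viability readout: CellTiter-Glo luminescence. Wild-type HCT-116 cells, 2hr compound treatment following overnight attachment at 37 C.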

[6] = qHTS assay to identify small molecule agonists of the sonic hedgehog signaling (Shh) pathway - cell viability counter screen (AID 1259366); also: nearly all actives have a fitted effect of over 50% in size
Summary of the method: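 Viability measured fluorometrically (CellTiter-Fluor, 1hr, 37C) in 3T3 Gli1-Luc reporter cells after 23hr compound exposure within a 24hr incubation at 37C/5% CO2.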

[7] = qHTS assay to identify small molecule antagonists of the sonic hedgehog signaling (Shh) pathway - cell viability counter screen (AID 1259367); also: nearly all actives have a fitted effect of over 55% in size
Summary of the method: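 Cytotoxicity was assessed in parallel with Shh reporter activity by measuring live-cell protease fluorescence (CellTiter-Fluor) in NIH/3T3 cells stably carrying Gli1-Luc, treated with compound under conditioned medium stimulation for 23 hr plus 1 hr reagent incubation.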

[8] = qHTS assay to identify small molecule agonists of the sonic hedgehog signaling (Shh) pathway (AID 1259368; calls by dose curve;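 also: NIH/3T3-derived 3T3Gli1-Luc cells carrying a stable Gli1-driven firefly luciferase reporter; series mostly up to about 92 µM; nearly all actives have a fitted effect of over 15% in size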)
Summary of the method: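 Read-out: firefly luciferase luminescence from a Gli1 response element reporter stably integrated in NIH/3T3-derived 3T3Gli1-Luc cells, measured 30 min at room temperature after reagent addition. Compound exposure lasted 24 hr at 37 C, 5% CO2.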

[9] = qHTS assay to identify small molecule antagonists of the sonic hedgehog signaling (Shh) pathway (AID 1259369; calls by dose curve; also: nearly all actives have a fitted effect of over 45% in size)
Summary of the method: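 Luminescence readout: firefly Luc under Gli1 response element in 3T3Gli1-Luc cells (NIH/3T3 clone). Antagonist mode, stimulation by conditioned medium; compound exposure 24hr at 37 C, 5% CO2.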

[10] = molecular target: Estrogen receptor beta (Homo sapiens) (UniProt Q92731); assay: qHTS assay to identify small molecule agonists of the estrogen receptor beta (ER-beta) signaling pathway (AID 1259377; active = well fitted activation curve with a large enough effect in the signal ratio in the repeat runs, not every such curve was filed as active; the % refers to the signal ratio)
Chain of Estrogen receptor beta (Homo sapiens) (Q92731 whole entry, looked up): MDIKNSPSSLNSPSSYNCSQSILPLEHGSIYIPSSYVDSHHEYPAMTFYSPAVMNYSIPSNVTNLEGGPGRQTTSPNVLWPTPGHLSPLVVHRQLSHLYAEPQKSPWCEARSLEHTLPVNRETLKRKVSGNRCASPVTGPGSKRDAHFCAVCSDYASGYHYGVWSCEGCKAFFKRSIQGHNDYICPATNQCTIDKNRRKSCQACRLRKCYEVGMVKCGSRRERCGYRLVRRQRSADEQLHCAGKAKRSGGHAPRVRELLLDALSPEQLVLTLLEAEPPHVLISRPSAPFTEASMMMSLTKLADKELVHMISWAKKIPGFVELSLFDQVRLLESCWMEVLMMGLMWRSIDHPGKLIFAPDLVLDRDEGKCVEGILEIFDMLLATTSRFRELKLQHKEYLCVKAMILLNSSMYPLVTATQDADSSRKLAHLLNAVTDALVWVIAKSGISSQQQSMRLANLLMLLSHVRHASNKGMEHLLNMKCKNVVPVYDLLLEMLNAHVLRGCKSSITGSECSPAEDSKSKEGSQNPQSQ
Summary of the method: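 A UAS-controlled beta-lactamase reporter in ER-beta-UAS-bla HEK293T cells reports receptor activation. Compounds act for 16 hr at 37C in 2% charcoal-stripped serum, and a FRET substrate is read by fluorescence after 2 hours.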

[11] = molecular target: Estrogen receptor beta (Homo sapiens) (UniProt Q92731); assay: qHTS assay to identify small molecule antagonists of the estrogen receptor beta (ER-beta) signaling pathway (AID 1259378; active = well fitted inhibition curve with a large enough effect in the signal ratio in the repeat runs, not every such curve was filed as active; the % refers to the signal ratio)
Summary of the method: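 ER-beta-UAS-bla HEK293T (GripTite) cells in 2% charcoal-stripped FBS medium were preincubated 6 hr at 37C, dosed with compound, then stimulated with 1 nM E2 (final) for 16 hr; beta-lactamase reporter read by B/G FRET fluorescence after 2 hr substrate loading.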

[12] = qHTS assay to identify small molecule agonists of the androgen receptor (AR) signaling pathway in the presence of an antagonist - cell viability counter screen (AID 1259379);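 also: MDA-kb2 human breast cancer cells carrying an MMTV luciferase reporter; series mostly up to about 92 µM; nearly all actives have a fitted effect of over 25% in size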
Summary of the method: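 Viability counter screen: CellTiter-Fluor fluorescence, measured in the same wells as the luciferase read-out. MDA-kb2 cells, 3,000/well, with nilutamide at 3.0uM final and compounds at 15 concentrations, 16 hr at 37C, 0% CO2.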

[13] = qHTS assay to identify small molecule agonists of the estrogen receptor beta (ER-beta) signaling pathway - cell viability counter screen (AID 1259380); also: nearly all actives have a fitted effect of over 30% in size
Summary of the method: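 Luminescence read-out (CellTiter-Glo, 30 min, room temp) taken in the same wells as the beta-lactamase reporter assay; ER-beta-UAS-bla HEK293T cells exposed to DMSO-dissolved compounds for 16 hr at 37C in 2% charcoal-stripped FBS medium.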

[14] = qHTS assay to identify small molecule antagonists of the estrogen receptor beta (ER-beta) signaling pathway - cell viability counter screen (AID 1259382); also: series mostly up to about 92 µM; nearly all actives have a fitted effect of over 55% in size
Summary of the method: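 Luminescent ATP read-out (CellTiter-Glo, 30 min, RT) taken in the same wells as the bla reporter assay. HEK293T ER-beta-UAS-bla cells in 2% charcoal-stripped FBS were exposed to compounds with 1nM E2 for 16 hr at 37C.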

[15] = qHTS assay to identify small molecule agonists or antagonists of the thyroid stimulating hormone receptor (TSHR) signaling pathway - wild type cell line counter screen (AID 1259384; calls by dose curve)
Summary of the method: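 Wild-type HEK293 cells were plated 18 h at 37 C/5% CO2, pin-dosed with compound plus Ro20-1724 medium, held 30 min at room temperature, then given cAMP-d2 and anti-cAMP-cryptate; fluorescence was read after 1 h. Fifteen concentrations, triplicate.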

[16] = molecular target: Estrogen receptor (Homo sapiens) (UniProt P03372); assay: qHTS assay to identify small molecule antagonists of the estrogen receptor alpha (ER-alpha) signaling pathway using the BG1 cell line in the presence of 0.1 nM 17-beta-estradiol (AID 1259244); also: nearly all actives have a fitted effect of over 50% in size
Chain of Estrogen receptor (Homo sapiens) (P03372 whole entry, looked up): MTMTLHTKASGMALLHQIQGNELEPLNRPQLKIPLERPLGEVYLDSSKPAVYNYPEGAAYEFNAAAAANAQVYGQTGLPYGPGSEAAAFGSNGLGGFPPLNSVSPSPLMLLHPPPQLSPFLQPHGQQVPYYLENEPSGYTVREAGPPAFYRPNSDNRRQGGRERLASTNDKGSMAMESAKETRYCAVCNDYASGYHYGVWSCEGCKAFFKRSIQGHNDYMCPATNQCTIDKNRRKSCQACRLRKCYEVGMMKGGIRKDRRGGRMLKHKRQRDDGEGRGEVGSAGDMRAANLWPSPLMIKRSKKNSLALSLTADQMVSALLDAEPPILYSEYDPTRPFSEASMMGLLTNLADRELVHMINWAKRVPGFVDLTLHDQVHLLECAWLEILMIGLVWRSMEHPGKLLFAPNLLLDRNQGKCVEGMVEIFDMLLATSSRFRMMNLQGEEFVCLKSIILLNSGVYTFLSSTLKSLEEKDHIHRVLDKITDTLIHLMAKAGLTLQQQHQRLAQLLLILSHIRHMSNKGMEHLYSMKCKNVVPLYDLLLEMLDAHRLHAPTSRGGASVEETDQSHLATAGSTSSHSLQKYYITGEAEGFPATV
Summary of the method: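 Luminescence after ONE-Glo (30 min, room temperature) measured ERE-luciferase activity in VM7Luc4E2 cells treated 22 h with compound and 0.1 nM final 17beta-estradiol as stimulator.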

[17] = molecular target: Estrogen receptor (Homo sapiens) (UniProt P03372); assay: qHTS assay to identify small molecule agonists of the estrogen receptor alpha (ER-alpha) signaling pathway in the presence of an antagonist (AID 1259383; calls by dose curve; also: top concentration of the series differs between compounds; nearly all actives have a fitted effect of over 15% in size)
Summary of the method: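 Luciferase luminescence (ONE-Glo, 30min at room temperature) measured in VM7Luc4E2 cells after 22hr compound exposure at 15 concentrations, with 10.0nM ICI-182,780 final present; cells express endogenous ER-alpha and carry four EREs upstream of luciferase.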

[18] = qHTS assay to identify small molecule antagonists of the estrogen receptor alpha (ER-alpha) signaling pathway using the BG1 cell line in the presence of 0.1 nM 17-beta-estradiol - cell viability counter screen (AID 1259241); also: nearly all actives have a fitted effect of over 40% in size
Summary of the method: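 The cell line endogenously expresses full-length ER-alpha and carries four EREs driving luciferase. Cells are cultured 5 days hormone-free, treated 22 hr with compounds and 0.1 nM estradiol, then viability is read by fluorescence.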

Measured: Potency

Nc1nnc(-c2cccc(Cl)c2Cl)c(N)n1
inactive: [1] | [2] | [3] | [4] | [5] | [6] | [7] | [8] | [9] | [10] | [11] | [12] | [13] | [14] | [15]

C[C@H](N)[C@H](O)c1cccc(O)c1
inactive: [1] | [2] | [16] | [3] | [4] | [5] | [6] | [7] | [8] | [9] | [10] | [11] | [12] | [13] | [14] | [17] | [15]

O=C1O[C@@H]2[C@@H](O)[C@H](O)O[C@@H]2[C@H]1O
inactive: [1] | [2] | [16] | [3] | [4] | [5] | [6] | [7] | [8] | [10] | [11] | [12] | [13] | [14] | [17] | [15]

O=C(CCNNC(=O)c1ccncc1)NCc1ccccc1
inactive: [1] | [2] | [16] | [3] | [4] | [5] | [6] | [7] | [8] | [9] | [12] | [13] | [14] | [15]

COCCOC(=O)C1=C(C)NC(C)=C(C(=O)OC(C)C)C1c1cccc([N+](=O)[O-])c1 (stereo not given)
inactive: [1] | [2] | [16] | [3] | [4] | [5] | [6] | [7] | [8] | [12] | [13] | [14] | [17] | [15]

CC(C)CC(=O)O
inactive: [18] | [2] | [16] | [4] | [5] | [6] | [7] | [8] | [9] | [10] | [11] | [12] | [13] | [14] | [17] | [15]

CC[C@H](C)C(=O)O[C@H]1C[C@H](O)C=C2C=C[C@H](C)[C@H](CC[C@@H](O)C[C@@H](O)CC(=O)O)[C@H]21
inactive: [2] | [16] | [3] | [4] | [5] | [6] | [7] | [8] | [9] | [10] | [12] | [13] | [14] | [17]

C[C@H](CCC(=O)O)[C@H]1CC[C@H]2[C@@H]3C(=O)C[C@@H]4CC(=O)CC[C@]4(C)[C@H]3CC(=O)[C@]12C
inactive: [2] | [16] | [3] | [4] | [5] | [6] | [7] | [8] | [10] | [11] | [12] | [13] | [14] | [15]
